Results taken from PubChem BioAssay AID624170 (National Center for Advancing Translational Sciences (NCATS), 2012).
About 850 (0.21%) of roughly 410,000 compounds were called active. A call without a number means that no potency is given here. Another 2% or so got no clear call; they are omitted. The call rests on the fitted dose curve; in most records, active means well fitted inhibition curve with a large enough effect; inconclusive means small, poorly fitted or top-dose-only effect, or another doubt; inactive means no such curve, though single readings can be large or run the other way. This excerpt belongs to a sample that is enriched for actives.

Each compound was assayed against Glutaminase kidney isoform, mitochondrial (Homo sapiens) (UniProt O94925) (assay: qHTS for Inhibitors of Glutaminase (GLS)). Settings: GLS enzymatic activity, qHTS titration; series mostly up to 99.4 µM.
Chain of Glutaminase kidney isoform, mitochondrial (Homo sapiens) (O94925 whole entry, looked up, canonical isoform): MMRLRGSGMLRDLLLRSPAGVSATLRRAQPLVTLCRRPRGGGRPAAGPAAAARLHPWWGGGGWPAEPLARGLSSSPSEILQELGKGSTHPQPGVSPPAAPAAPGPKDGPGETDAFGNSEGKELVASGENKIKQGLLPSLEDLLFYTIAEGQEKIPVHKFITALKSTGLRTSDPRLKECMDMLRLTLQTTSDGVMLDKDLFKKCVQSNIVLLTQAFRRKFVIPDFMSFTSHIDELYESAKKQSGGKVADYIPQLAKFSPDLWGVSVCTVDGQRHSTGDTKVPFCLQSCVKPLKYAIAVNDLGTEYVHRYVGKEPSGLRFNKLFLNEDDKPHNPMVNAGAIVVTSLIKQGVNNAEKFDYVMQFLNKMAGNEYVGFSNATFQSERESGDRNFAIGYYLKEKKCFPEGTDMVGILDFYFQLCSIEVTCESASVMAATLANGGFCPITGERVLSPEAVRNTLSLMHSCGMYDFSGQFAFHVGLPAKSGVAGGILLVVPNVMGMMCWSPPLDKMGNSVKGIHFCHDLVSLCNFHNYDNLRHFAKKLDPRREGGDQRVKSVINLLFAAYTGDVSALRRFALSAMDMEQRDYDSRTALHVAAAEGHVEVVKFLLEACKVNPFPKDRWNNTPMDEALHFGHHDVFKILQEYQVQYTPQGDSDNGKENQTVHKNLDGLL
Source text: Glutaminase (GLS) catalyzes the hydrolysis of glutamine into glutamate and ammonia. It plays a critical role in glutaminolysis, which is an important energy source for proliferating cells. It was shown that c-Myc, an oncogenic transcription factor known to regulate microRNAs and to stimulate cell proliferation, increases glutamine metabolism by stimulating the expression of GLS via direct suppression of miR23a and miR23b.
GLS is also thought to play a pathogenic role on HAD using a human HIV-1 infected macrophage system. […] GLS inhibition limits glutamate release and provides neuroprotection against HIV-1 infected macrophages.
The overall goal of this project is to identify small molecule inhibitors of GLS through quantitative high throughput screening (qHTS) of the MLSMR. A validated potent and selective inhibitor can be used as a tool molecule to further study the pharmacology of its target as well as explore its potential therapeutic application in cancer and inflammatory neurological disorders, such as HIV1-associated dementia (HAD) and multiple sclerosis.
NIH Chemical Genomics Center [NCGC]
NIH Molecular Libraries Probe Centers Network [MLPCN]
Assay Submitter (PI): Barbara S. Slusher, Johns Hopkins University
Three 3 uL of hKGA is dispensed into black well 1536-well plates in 45 mM KH2PO4 (pH 8.2), 0.02% Tween-20. Then 23 nL of compounds are added through pin tool transfer. To this, 1 uL of 1mM L-Glutamine and 1 uL of a solution of L-Glutamateoxidase, HRP, Amplex red are added. Plate is centrifuged for 25 sec before an initial fluorescence read is obtained on the ViewLux, after 30 min of RT incubation, the final read is taken on the ViewLux.
Potency means the concentration at half of the fitted maximal effect.

Structure (SMILES) | Potency
CC(C)CC1C(=O)N2CCCC2C2(O)OC(NC(=O)C3CC4c5cccc6[nH]cc(c56)CC4N(C)C3)(C(C)C)C(=O)N12 (stereo not given) | inactive
CC(C)=CCN1CC[C@@]2(C)c3cc(O)ccc3C[C@H]1[C@@H]2C | inactive
O=C1NC(=O)N(Cc2ccco2)C(=O)/C1=C\c1ccc(-c2ccc(F)cc2)o1 | 8.91 µM (active)
CCC(C)n1c(O)c(/C=N/Nc2nc3c(c(=O)n(C)c(=O)n3C)n2C)c(=O)[nH]c1=S (stereo not given) | 10 µM (active)
CC(=O)Oc1ccc2c3c1OC1C(OC(C)=O)C=CC4[C@@H](C2)N(C)CC[C@]314 (stereo not given in full) | inactive
O=P1(N(CCCl)CCCl)NC(OO)CCO1 (stereo not given) | inactive
C[C@]12CCC3[C@@H](CCC4=CC(=O)CC[C@@]43C)C1CCC2OC(=O)CCc1ccccc1 (stereo not given in full) | inactive
Cc1ncc(CC(=O)n2cc(C(=O)c3cc(Cl)ccc3O)cn2)s1 | inactive
CC(C)(C)c1ccc(S(=O)(=O)Nc2ccc(O)c(Sc3nc4ccccc4s3)c2)cc1 | inactive
COc1cc(C[C@H](C)N)c(OC)cc1Br | inactive
